# In all, about 66,000 compounds went through this assay and about 960 (1.5%) showed an effect of 50% or more. For the sample, strong results were picked, then their nearest neighbours and some compounds at random.
# Tested on: Trypanosoma brucei
# Experiment: Trypanosoma brucei 72 hour study
# Assay type: functional, organism-based
# Design: scale not given: in the data most compounds retested in dose-response had high values
compound,measurement,setting,value
Cc1nn(C)c(N2CCOCC2)c1CNC1CCc2cc(F)ccc21.Cl (centres undefined),Percent Effect,"30.3 µM, […]",2.572%
O=C(c1ccccn1)N1CCCC(c2cc(C(F)F)n3ncnc3n2)C1 (centres undefined),Percent Effect,"30.3 µM, […]",-6.514%
CN(C)CCn1c2c(ccc1=O)CCN(C(=O)c1cccs1)CC2.O=C(O)C(F)(F)F,Percent Effect,"30.3 µM, […]",-37.11%
CC(C)NC(=O)CC1COC2(CCN(Cc3ccco3)CC2)C1 (centres undefined),Percent Effect,"30.3 µM, […]",-14.26%
Cn1ccc(C(=O)NC2CCC23CCN(Cc2ccc(F)cc2)CC3)c1.O=C(O)C(F)(F)F (centres undefined),Percent Effect,"30 µM, 30.03 µM",3.839%
CC(C)Nc1nc(N2CCCC2)nc2c1CN(C)CC2,Percent Effect,"30.3 µM, […]",-8.686%
COCCC(=O)N1CCc2nc(N3CCOCC3)nc(NC(C)C)c2C1,Percent Effect,"30.3 µM, […]",-26.7%
CC(C)CC(=O)N1CCc2nc(N3CCOCC3)nc(NC(C)C)c2C1,Percent Effect,"30 µM, 30.03 µM",21.8%
CC(C)Nc1nc(N2CCCC2)nc2c1CN(C(C)C)CC2,Percent Effect,"30 µM, 30.03 µM",99.66%
CCN1CCc2nc(N3CCOCC3)nc(NC(C)C)c2C1,Percent Effect,"30.3 µM, […]",-20.31%
CCC(C)N1CCc2nc(N3CCCC3)nc(NC(C)C)c2C1 (centres undefined),Percent Effect,"30.3 µM, […]",80.67%
CC(C)Nc1nc(N2CCCC2)nc2c1CN(c1ncc(F)cn1)CC2,Percent Effect,"30.3 µM, […]",99.94%
CCCN1CCc2nc(N3CCOCC3)nc(NC(C)C)c2C1,Percent Effect,"30.3 µM, […]",-24.43%
CC(C)Nc1nc(N2CCOCC2)nc2c1CN(CC(=O)N(C)C)CC2,Percent Effect,"30 µM, 30.03 µM",-12.25%
CC(C)Nc1nc(N2CCCC2)nc2c1CN(S(C)(=O)=O)CC2,Percent Effect,"30.3 µM, […]",-6.542%
CC(C)CCN1CCc2nc(N3CCOCC3)nc(NC(C)C)c2C1,Percent Effect,"30.3 µM, […]",99.5%
CC(C)Nc1nc(N2CCCC2)nc2c1CCN(S(C)(=O)=O)CC2.O=C(O)C(F)(F)F.O=C(O)C(F)(F)F,Percent Effect,"30.3 µM, […]",-7.363%
COc1ccc(Oc2cc(CN)ccn2)cc1,Percent Effect,"30 µM, 30.03 µM",-27.14%
O=C1N(c2ccsc2)CCC12CCCN(c1ncc(F)cn1)C2 (centres undefined),Percent Effect,"30.3 µM, […]",6.515%
CC(C)(C)n1ncc(NCCc2ccccc2C(F)(F)F)c(Cl)c1=O,Percent Effect,"30 µM, 30.03 µM",-22.16%
COC(C)(C)C(=O)N1CCC(c2cc(CN(C)C)n(C)n2)CC1.Cl,Percent Effect,"30.3 µM, […]",-10.49%
Cc1ccc(CN2Cc3c(cnn3C)C(COCC3CC3)C2)s1 (centres undefined),Percent Effect,"30 µM, 30.03 µM",38.62%
CC(C)=CCN1C(=O)[C@H]2CC[C@@H]1CN(C(=O)CCc1nc(Cl)n[nH]1)C2,Percent Effect,"30 µM, 30.03 µM",-4.584%
COC(=O)CN1CC2(CCNCC2)COc2ccccc2S1(=O)=O.O=C(O)C(F)(F)F,Percent Effect,"30 µM, 30.03 µM",-19.66%
Br.CCOc1ccc(Br)cc1C1CCCN1 (centres undefined),Percent Effect,"30 µM, 30.03 µM",-44.26%
CC(C)OCCCN(CC(=O)N1CCNCC1)C(=O)c1ccc(F)cc1.O=C(O)C(F)(F)F,Percent Effect,"30 µM, 30.03 µM",-6.979%
Cc1nc(CN2CCc3nc(NC(C)C)nc(C)c3C2)cs1,Percent Effect,"30 µM, 30.03 µM",1.176%
CC(C)Nc1nc(N2CCOCC2)nc2c1CN(Cc1ccoc1)CC2,Percent Effect,"30 µM, 30.03 µM",8.067%
Cc1nc(CN2CCc3nc(N4CCCC4)nc(NC(C)C)c3C2)cs1,Percent Effect,"30 µM, 30.03 µM",98.38%
CN(CCOc1ccc(Cl)cc1)Cc1ccc(S(=O)(=O)N(C)C)o1,Percent Effect,"30 µM, 30.03 µM",-22.42%
Cn1nc(-c2ccc(Cl)cc2)c(Br)c1C(=O)O,Percent Effect,"30 µM, 30.03 µM",-21.18%
Cc1cccc(CN2C(=O)CCC23CCN(C(=O)N2CCCC2)CC3)n1.O=C(O)C(F)(F)F,Percent Effect,"30.3 µM, […]",-18.36%
Cc1cc(NCc2cccnc2)n2nc(C)cc2n1,Percent Effect,"30 µM, 30.03 µM",51.67%
Cc1cc(NCc2ccc(CO)cc2)n2nc(C)cc2n1,Percent Effect,"30 µM, 30.03 µM",21.61%
Cc1cc(NCc2ccc(O)cc2)n2nc(C)cc2n1,Percent Effect,"30 µM, 30.03 µM",9.404%
COCCN1CCc2ncnc(-c3ccccc3)c2CC1.O=C(O)C(F)(F)F,Percent Effect,"30.3 µM, […]",-87.22%
NC(=O)c1cccc(OCC(=O)NS(=O)(=O)c2ccc3c(c2)CCC3)c1,Percent Effect,"30.3 µM, […]",-4.37%
CN(Cc1ccsc1)C(=O)Nc1cccnc1N1CCCC1,Percent Effect,"30 µM, 30.03 µM",-52.54%
CN(Cc1ccco1)C(=O)Nc1cccnc1N1CCCC1,Percent Effect,"30.3 µM, […]",18.63%
CCc1ncc(CN(C)C(=O)Nc2cccnc2N2CCCC2)s1,Percent Effect,"30 µM, 30.03 µM",50.09%
O=C(O)C(F)(F)F.O=C(c1cc[nH]n1)N1CCC2(CC1)CC(Oc1cccnc1)CO2 (centres undefined),Percent Effect,"30 µM, 30.03 µM",-3.949%
COc1ccc(Cl)cc1NCC(=O)NCCNc1ncccn1,Percent Effect,"30.3 µM, […]",-3.8%
same,Percent Effect,"10 mM, 10 mM as filed; unlikely as a test dose",-45.51%
COc1ccc(Cl)cc1NCC(=O)NCc1cccnc1OC,Percent Effect,"30.3 µM, […]",74.82%
same,Percent Effect,"10 mM, 10 mM as filed; unlikely as a test dose",-40.14%
COc1cc(CNC(=O)CNc2cc(Cl)ccc2OC)ccn1,Percent Effect,"30 µM, 30.03 µM",-27.18%
CS(=O)(=O)NCc1nnc2n1CCN(Cc1cccs1)CC2.O=C(O)C(F)(F)F,Percent Effect,"30.3 µM, […]",-150.1%
Cc1ccc(N2CCC3(CC2)COCCN(c2nccs2)C3)nn1.O=C(O)C(F)(F)F.O=C(O)C(F)(F)F,Percent Effect,"30 µM, 30.03 µM",-12.93%
O=C(c1ccccn1)N1CCC2(CC1)COC(COc1cccnc1)C2 (centres undefined),Percent Effect,"30 µM, 30.03 µM",52.19%

# Source: ChEMBL document CHEMBL3988442, “University of Dundee, Small-Polar-MMV Screening Library” (2021)
